Several values for one entry are separate records, joined by “and”; a condition that tells them apart may be missing. Equal entries are not always repeated.
Each compound was assayed on Plasmodium falciparum (assay: GSK_TCMDC: Inhibition of Plasmodium falciparum 3D7 in whole red blood cells, using parasite LDH activity as an index of growth. Test compounds present at 2uM).
Format: functional
Compound `COC(=O)c1ccc(CC(C)NCC(O)c2ccc(F)c(Cl)c2)cc1.Cl` (stereo unspecified) has an Inhibition of 98%. `O=C(Nc1ccc(Oc2ccccc2)cc1)NC1CCC(CN2CCC(c3c[nH]c4ccccc34)CC2)CC1` (stereo unspecified) was tested, and the Inhibition was 100%. `O=C(/C=C/c1ccc(Cl)c(Cl)c1)NCC1CCC(N2CCC(c3c[nH]c4ccccc34)CC2)CC1` (stereo unspecified) was tested, and the Inhibition was 100%. `CCCN(CCC)CCOC(=O)C(OCC)(c1ccccc1)c1ccccc1` showed an Inhibition of 97%. `COc1ccc2[nH]cc(C3CC4CCC(C3)N4CCC3CCN(C(=O)/C=C/c4ccc(Cl)c(Cl)c4)CC3)c2c1` (stereo unspecified) showed an Inhibition of 100%. `COC(=O)/C=C/c1ccc(CC(C)NCC(O)c2cccc(C(F)(F)F)c2)cc1` (stereo unspecified) gave an Inhibition of 97%. Compound `CNCCCCCCc1ccc(CC(C)NCC(O)c2cccc(Cl)c2)cc1.Cl` (stereo unspecified) has an Inhibition of 94%. `O=C(NC1CCC(CN2CCC(c3c[nH]c4ccccc34)CC2)CC1)c1cc(-c2ccccc2)c(C(F)(F)F)s1` (stereo unspecified) was tested, and the Inhibition was 100%. Work on `CC(C)CNCc1cccc(-c2cccc(CN(C(=O)c3cccs3)C3CCN(Cc4ccccc4)CC3)c2)c1.O=C(O)C(F)(F)F` yielded an Inhibition of 90%. With `Cc1ccc(C)c(N2CCN(Cc3ccccc3O)CC2)c1` the Inhibition was 100%. Work on `S=C(NCCc1ccc(Cl)cc1)NC1CCC(CN2CCC(c3c[nH]c4ccccc34)CC2)CC1` (stereo unspecified) yielded an Inhibition of 100%. `COc1ccc(CC(C)NCC(O)c2cccc(Cl)c2F)cc1` (stereo unspecified) gave an Inhibition of 88%. `O=C(/C=C/c1ccc(Cl)c(Cl)c1)N1CCC2CC(N3CCC(c4c[nH]c5ccccc45)CC3)CCC2C1` (stereo unspecified) showed an Inhibition of 100%. For `CCCCCCCc1cc(O)c2c3c(c(=O)oc2c1)CN(C)CC3`, the Inhibition was 97%. In the case of `COC(=O)c1ccc(CC(C)NCC(O)c2cccc(Br)c2)cc1` (stereo unspecified), the Inhibition is reported as 99%. `COC(=O)c1ccc(CC(C)NCC(O)c2cccc(C(F)(F)F)c2)cc1C` (stereo unspecified) gave an Inhibition of 93%. `O=C(/C=C/c1ccc(Cl)c(Cl)c1)NCCC1CCC(N2CCC(c3c[nH]c4ccccc34)CC2)CC1` (stereo unspecified) gave an Inhibition of 100%. For `COC(=O)c1ccc(CC(C)NCC(O)c2cc(Cl)c(N)c(Cl)c2)cc1` (stereo unspecified), the Inhibition was 91%. Work on `CC(Cc1ccc(NC(=O)[C@H](C)NCCc2cccc(Cl)c2)cc1)NCCc1cccc(Cl)c1.Cl` (stereo partly specified) yielded an Inhibition of 100%. With `Cc1ccc(C[C@@H](C)NC[C@H](O)c2cccc(C(F)(F)F)c2)cc1.O=C(O)/C=C/C(=O)O` the Inhibition was 100%. Work on `CC[C@H]1CN2CC[C@H]1C[C@H]2[C@H](O)c1cc(-c2ccc(Cl)c(Cl)c2)nc2ccc(OC)cc12.Cl` yielded an Inhibition of 98%. In the case of `Cc1c(C)c2c(c(C)c1O)CC[C@](C)(C(=O)N1CCC(CN3CCC(c4c[nH]c5ccccc45)CC3)CC1)O2`, the Inhibition is reported as 100%. With `CN(c1cc(NC(=O)c2ccc(F)cc2)ccn1)C1CCN(Cc2ccc(C#N)cc2)CC1.O=C(O)C(F)(F)F` the Inhibition was 87%. Compound `O=C(CCCCCc1ccccc1)NC1CCC(CN2CCC(c3c[nH]c4ccccc34)CC2)CC1` (stereo unspecified) has an Inhibition of 86%. In the case of `COCC(=O)N(Cc1ccccc1-c1cccc(CNCCc2ccccc2)c1)C1CCN(Cc2ccccc2)CC1.O=C(O)C(F)(F)F`, the Inhibition is reported as 93%. In the case of `COc1ccc(N(c2nc(-c3cc(Cl)ccc3Cl)cs2)C2CCNCC2)cc1.O=C(O)C(F)(F)F`, the Inhibition is reported as 91%. `O=C(/C=C/c1ccc(Cl)c(Cl)c1)NCCCCCN1C2CCC1CC(c1c[nH]c3ccc(O)cc13)C2` (stereo unspecified) was tested, and the Inhibition was 100% and 91%. Compound `Cc1csc(-c2ccc3[nH]cc(C4=CCN(C)CC4)c3c2)n1` has an Inhibition of 93%. In the case of `O=C(NC1CCC(CN2CCC(c3c[nH]c4ccccc34)CC2)CC1)c1cn(Cc2ccccc2)c2ccccc12` (stereo unspecified), the Inhibition is reported as 91%. `Cn1c(C2CC3CCC(C2)N3CC2CCC(NC(=O)/C=C/c3ccc(Cl)c(Cl)c3)CC2)nc2ccccc21` (stereo unspecified) was tested, and the Inhibition was 100%. `C/C=C1\CN2CC[C@H]1C[C@@H]2[C@@H](O)c1ccnc2ccc(O)cc12` gave an Inhibition of 98%. `CCCCCCC(CC)c1cc(O)c2c(c1)OC(C)(C)c1ccncc1-2.Cl` (stereo unspecified) was tested, and the Inhibition was 94%. `CNCCCCCCOc1ccc(CC(C)NCC(O)c2cccc(C(F)(F)F)c2)cc1.Cl` (stereo unspecified) gave an Inhibition of 100%. `CN(c1cc(NC(=O)c2cccs2)ccn1)C1CCN(Cc2cccc(C#N)c2)CC1.O=C(O)C(F)(F)F` showed an Inhibition of 90%. `Cn1nc(-c2ccc(S(=O)(=O)NC3CCC(CN4CCC(c5c[nH]c6ccccc56)CC4)CC3)s2)cc1C(F)(F)F` (stereo unspecified) was tested, and the Inhibition was 96% and 98%. For `FC(F)(F)c1cccc(N2CCC(CN3CCC(c4c[nH]c5ccccc45)CC3)CC2)n1.O=C(O)C(F)(F)F`, the Inhibition was 84%. `CC(Cc1ccc(C(C)(C)C)cc1)NCC(O)c1ccccc1.Cl` (stereo unspecified) was tested, and the Inhibition was 94%. Work on `CCOC(C(=O)OCC1CCCN1C(C)C)(c1ccccc1)c1ccccc1` (stereo unspecified) yielded an Inhibition of 98%.

Each compound was assayed on Plasmodium falciparum (assay: GSK_TCMDC: Inhibition of Plasmodium falciparum Dd2 in whole red blood cells, using parasite LDH activity as an index of growth. Test compounds present at 2uM).
Format: functional
In the case of `COC(=O)c1ccc(CC(C)NCC(O)c2ccc(F)c(Cl)c2)cc1.Cl` (stereo unspecified), the Inhibition is reported as 78%. Work on `O=C(Nc1ccc(Oc2ccccc2)cc1)NC1CCC(CN2CCC(c3c[nH]c4ccccc34)CC2)CC1` (stereo unspecified) yielded an Inhibition of 97%. Compound `O=C(/C=C/c1ccc(Cl)c(Cl)c1)NCC1CCC(N2CCC(c3c[nH]c4ccccc34)CC2)CC1` (stereo unspecified) has an Inhibition of 95%. `CCCN(CCC)CCOC(=O)C(OCC)(c1ccccc1)c1ccccc1` showed an Inhibition of 0%. `COc1ccc2[nH]cc(C3CC4CCC(C3)N4CCC3CCN(C(=O)/C=C/c4ccc(Cl)c(Cl)c4)CC3)c2c1` (stereo unspecified) showed an Inhibition of 80%. Work on `COC(=O)/C=C/c1ccc(CC(C)NCC(O)c2cccc(C(F)(F)F)c2)cc1` (stereo unspecified) yielded an Inhibition of 96%. `CNCCCCCCc1ccc(CC(C)NCC(O)c2cccc(Cl)c2)cc1.Cl` (stereo unspecified) was tested, and the Inhibition was 76%. `O=C(NC1CCC(CN2CCC(c3c[nH]c4ccccc34)CC2)CC1)c1cc(-c2ccccc2)c(C(F)(F)F)s1` (stereo unspecified) gave an Inhibition of 100%. With `CC(C)CNCc1cccc(-c2cccc(CN(C(=O)c3cccs3)C3CCN(Cc4ccccc4)CC3)c2)c1.O=C(O)C(F)(F)F` the Inhibition was 36%. `Cc1ccc(C)c(N2CCN(Cc3ccccc3O)CC2)c1` showed an Inhibition of 90%. With `S=C(NCCc1ccc(Cl)cc1)NC1CCC(CN2CCC(c3c[nH]c4ccccc34)CC2)CC1` (stereo unspecified) the Inhibition was 84% and 34%. Work on `COc1ccc(CC(C)NCC(O)c2cccc(Cl)c2F)cc1` (stereo unspecified) yielded an Inhibition of 59%. Compound `O=C(/C=C/c1ccc(Cl)c(Cl)c1)N1CCC2CC(N3CCC(c4c[nH]c5ccccc45)CC3)CCC2C1` (stereo unspecified) has an Inhibition of 99%. `CCCCCCCc1cc(O)c2c3c(c(=O)oc2c1)CN(C)CC3` was tested, and the Inhibition was 100%. In the case of `COC(=O)c1ccc(CC(C)NCC(O)c2cccc(Br)c2)cc1` (stereo unspecified), the Inhibition is reported as 88%. With `COC(=O)c1ccc(CC(C)NCC(O)c2cccc(C(F)(F)F)c2)cc1C` (stereo unspecified) the Inhibition was 74%. Work on `O=C(/C=C/c1ccc(Cl)c(Cl)c1)NCCC1CCC(N2CCC(c3c[nH]c4ccccc34)CC2)CC1` (stereo unspecified) yielded an Inhibition of 99%. In the case of `COC(=O)c1ccc(CC(C)NCC(O)c2cc(Cl)c(N)c(Cl)c2)cc1` (stereo unspecified), the Inhibition is reported as 66%. `CC(Cc1ccc(NC(=O)[C@H](C)NCCc2cccc(Cl)c2)cc1)NCCc1cccc(Cl)c1.Cl` (stereo partly specified) was tested, and the Inhibition was 54%. `Cc1ccc(C[C@@H](C)NC[C@H](O)c2cccc(C(F)(F)F)c2)cc1.O=C(O)/C=C/C(=O)O` showed an Inhibition of 79%. For `CC[C@H]1CN2CC[C@H]1C[C@H]2[C@H](O)c1cc(-c2ccc(Cl)c(Cl)c2)nc2ccc(OC)cc12.Cl`, the Inhibition was 99%. `Cc1c(C)c2c(c(C)c1O)CC[C@](C)(C(=O)N1CCC(CN3CCC(c4c[nH]c5ccccc45)CC3)CC1)O2` showed an Inhibition of 98%. `CN(c1cc(NC(=O)c2ccc(F)cc2)ccn1)C1CCN(Cc2ccc(C#N)cc2)CC1.O=C(O)C(F)(F)F` was tested, and the Inhibition was 54%. For `O=C(CCCCCc1ccccc1)NC1CCC(CN2CCC(c3c[nH]c4ccccc34)CC2)CC1` (stereo unspecified), the Inhibition was 5%. `COCC(=O)N(Cc1ccccc1-c1cccc(CNCCc2ccccc2)c1)C1CCN(Cc2ccccc2)CC1.O=C(O)C(F)(F)F` gave an Inhibition of 36%. With `COc1ccc(N(c2nc(-c3cc(Cl)ccc3Cl)cs2)C2CCNCC2)cc1.O=C(O)C(F)(F)F` the Inhibition was 4%. In the case of `O=C(/C=C/c1ccc(Cl)c(Cl)c1)NCCCCCN1C2CCC1CC(c1c[nH]c3ccc(O)cc13)C2` (stereo unspecified), the Inhibition is reported as 0% and 20%. For `Cc1csc(-c2ccc3[nH]cc(C4=CCN(C)CC4)c3c2)n1`, the Inhibition was 78%. In the case of `O=C(NC1CCC(CN2CCC(c3c[nH]c4ccccc34)CC2)CC1)c1cn(Cc2ccccc2)c2ccccc12` (stereo unspecified), the Inhibition is reported as 48%. With `Cn1c(C2CC3CCC(C2)N3CC2CCC(NC(=O)/C=C/c3ccc(Cl)c(Cl)c3)CC2)nc2ccccc21` (stereo unspecified) the Inhibition was 51%. For `C/C=C1\CN2CC[C@H]1C[C@@H]2[C@@H](O)c1ccnc2ccc(O)cc12`, the Inhibition was 0%. `CCCCCCC(CC)c1cc(O)c2c(c1)OC(C)(C)c1ccncc1-2.Cl` (stereo unspecified) gave an Inhibition of 52%. `CNCCCCCCOc1ccc(CC(C)NCC(O)c2cccc(C(F)(F)F)c2)cc1.Cl` (stereo unspecified) gave an Inhibition of 79%. In the case of `CN(c1cc(NC(=O)c2cccs2)ccn1)C1CCN(Cc2cccc(C#N)c2)CC1.O=C(O)C(F)(F)F`, the Inhibition is reported as 69%. In the case of `Cn1nc(-c2ccc(S(=O)(=O)NC3CCC(CN4CCC(c5c[nH]c6ccccc56)CC4)CC3)s2)cc1C(F)(F)F` (stereo unspecified), the Inhibition is reported as 24% and 29%. With `FC(F)(F)c1cccc(N2CCC(CN3CCC(c4c[nH]c5ccccc45)CC3)CC2)n1.O=C(O)C(F)(F)F` the Inhibition was 10%. In the case of `CC(Cc1ccc(C(C)(C)C)cc1)NCC(O)c1ccccc1.Cl` (stereo unspecified), the Inhibition is reported as 89%. `CCOC(C(=O)OCC1CCCN1C(C)C)(c1ccccc1)c1ccccc1` (stereo unspecified) gave an Inhibition of 2%.

Reference: ChEMBL document CHEMBL1157539, “Thousands of chemical starting points for antimalarial lead identification” (Nature, 2010)
